The source of these data is PubChem BioAssay AID2314 (National Center for Advancing Translational Sciences (NCATS), 2010).

The structures appear in SMILES notation. In all, about 300,000 compounds went through this assay and about 37,000 (12%) were called active. Cut-off read from the data, not from the text of the source: active = max response mostly above about 13% (no sharp cut-off); inactive = mostly below about 14%. What follows is part of a selection rich in actives, with near analogues and random picks from the rest.

The experiment in a line: Cycloheximide Counterscreen for Small Molecule Inhibitors of Shiga Toxin. Note: read at 38.3 µM for the half of the compounds with a filed dose; 0% is about no effect. Conditions: cell reporter, cycloheximide protein synthesis inhibition counterscreen; stronger effect = higher value. For orientation: Counterscreens check selectivity or assay interference.
For the compound `COc1ccc(N(CC(=O)Nc2cccc3ccccc23)S(C)(=O)=O)c(OC)c1`, the max response was -1.55% (inactive). As for `CCC(CC)c1nnc(NC(=O)/C=C/c2ccco2)s1`, the figure is 17.5% (inactive); as for `CCOC(=O)[C@@H]1[C@H]2COc3ccc(Br)cc3[C@H]2N2C(=O)N(c3ccc(Cl)cc3)C(=O)[C@@]12C`, -3.81% (inactive); as for `COc1ccc2nc(C)cc(Nc3cccc(C(=O)O)c3)c2c1`, -4.02% (inactive). The same measure for `CCCn1c2ccccc2c2cnn(CC(=O)NCCCN3CCCCC3CC)c(=O)c21` (stereo unspecified): -4.88% (inactive); for `CC(C)CN(C(=O)c1cccc(S(=O)(=O)N2CCCCC2)c1)C1CCS(=O)(=O)C1` (stereo unspecified): -3.21% (inactive); for `COC(=O)c1cc(S(=O)(=O)N2CCN(c3cc(C)ccc3C)CC2)c[nH]1`: 1.68% (inactive). The same measure for `COc1cccc(NC(=O)C/C(C)=N/NC(=O)C2CCCCC2)c1`: 1.09% (inactive); for `Cc1ccccc1OCC(=O)NCC(=O)OCC(=O)c1ccc2ccccc2c1`: 1.31% (inactive). `Cc1ccc(S(=O)(=O)CC(=O)NC(C)c2ccccc2)cc1` (stereo unspecified): the max response was -0.898% (inactive).

Take `C=CCN1C(=O)C(Cc2cccc(Cl)c2)S/C1=N/N=C/c1ccco1` (stereo unspecified): the max response was 6.81% (inactive). As for `O=C1CCN(C(=S)NCCc2ccccc2)CC1`, the figure is 16% (inactive); as for `CC(C)C[C@H]1CN=C(Nc2ccccc2)N1CC1CCCCC1`, -4.32% (inactive); as for `CN(C)c1ccc(C(CC(=O)O)C(=O)O)cc1` (stereo unspecified), 38.6% (active). `CC(C)(C)c1ccc(C(=O)NNC(=O)Cc2ccccc2)cc1`: the max response was 37.7% (active). As for `Cc1cccc(N2CCN(C(=O)CN(C)S(=O)(=O)c3ccc4c(c3)CCC(=O)N4)CC2)c1C`, the figure is -5.43% (inactive); as for `O=C(COc1cccc(Cl)c1)NCc1ccccc1`, 7.99% (inactive); as for `O=C1C=CC(=O)N1c1ccc(N2CCCCC2)cc1`, 8% (inactive). The same measure for `N#C/C(=C\c1cccnc1)C(=O)Nc1ccc(SC(F)F)cc1`: -2.71% (inactive); for `Cc1nc(NC(=O)c2ccc3c(c2)OCCO3)ccc1Br`: 57.9% (active). Take `CCOC(=O)CSc1nc(N2CCOCC2)c2c(c1C#N)CC(C(C)C)OC2` (stereo unspecified): the max response was -2.94% (inactive). As to `CC(=NC1CCN(Cc2ccccc2)CC1)c1c(O)[nH]c(=O)[nH]c1=O`, the max response was -1.74% (inactive). The same measure for `CCn1c(SCC(=O)NC2CC2)nnc1-c1ccncc1`: 5.06% (inactive). In the case of `COc1ccccc1CC(=O)NCCc1c[nH]c2ccccc12`, the max response is 5.67% (inactive). For the compound `CNc1nc(Nc2ccc(C)c(Cl)c2)nc(N)c1[N+](=O)[O-]`, the max response was 32.5% (active). Regarding `Cc1noc(NS(=O)(=O)c2ccc(NC(=O)c3oc4ccc(F)cc4c3C)cc2)c1C`, the max response was -2.38% (inactive).

On to `NC(=O)C1CCN(Cc2nc3c(Br)cc(Br)cc3c(=O)[nH]2)CC1`, for which the max response was 4.18% (inactive). Take `Cc1[nH]c(C)c(S(=O)(=O)N2CCN(c3cccc(C(F)(F)F)c3)CC2)c1C(=O)N1CCCC1`: the max response is -5.38% (inactive). The same measure for `CCCc1cc(=O)oc2c(C)c(OCC(=O)NCc3ccccn3)ccc12`: -0.405% (inactive). As for `CCOc1ccccc1N1CCN(C(=O)c2ccc3[nH]c(C)c(C)c3c2)CC1`, the max response was -2.02% (inactive).

`NS(=O)(=O)c1ccc(Nc2nc(-c3ccccc3)cs2)cc1`: the max response was 18.5% (inactive). Regarding `CC(Nc1nc(C(F)(F)F)nc2ccccc12)c1cccs1` (stereo unspecified), the max response is -5.02% (inactive).

In the case of `CC(=O)C(C)n1cnc2scc(-c3ccc(C)cc3)c2c1=O` (stereo unspecified), the max response is 1.16% (inactive). The same measure for `O=C(COc1ccccc1)N1CCc2ccccc2C1`: 28.7% (active). Take `CC(=O)c1c(C)[nH]c(C(=O)COC(=O)c2cccc(S(=O)(=O)N(C)c3ccccc3)c2)c1C`: the max response was 6.94% (inactive). For `O=C(CN1CCN(C(=O)C2CCCO2)CC1)Nc1c(Cl)cccc1Cl` (stereo unspecified), the max response was -1.69% (inactive). The same measure for `O=C(NCc1ccccn1)C1CCN(S(=O)(=O)c2ccc(Br)cc2)CC1`: 5.38% (inactive); for `Cc1c(C(=O)N2CC(C)OC(C)C2)sc2nc(-c3ccccc3)cn12` (stereo unspecified): 26.8% (active); for `O=C(c1cc(-c2cccs2)on1)N1CCCCC1`: 50.6% (active). Regarding `COC(=O)C1=C(C)NC2=C(C(=O)c3ccccc32)C1c1ccc(-c2ccc(C(=O)O)cc2)o1` (stereo unspecified), the max response was 28.7% (active).

Regarding `CCOC(=O)NNc1cc(C(F)(F)F)ccn1`, the max response is -0.89% (inactive). In the case of `COC(=O)c1ccccc1SC1CC(=O)N(c2cccc(C)c2)C1=O` (stereo unspecified), the max response was -2.47% (inactive). For the compound `COc1ccc2[nH]c(C(=O)Nc3ccccc3Cl)cc2c1`, the max response was 36.2% (active). Regarding `O=C(O)c1ccc(S(=O)(=O)N2CCOCC2)o1`, the max response was -6.82% (inactive).

Take `COCc1nnc(NC(=O)CS(=O)(=O)Cc2ccccc2)s1`: the max response was 5.49% (inactive).

In the case of `COc1ccc(C(=O)NC(=S)Nc2ccccc2N2CCN(S(C)(=O)=O)CC2)cc1OC`, the max response is -0.375% (inactive).

For the compound `O=C(NCc1ccccc1)C1=C[C@@H](c2ccc(C(F)(F)F)cc2)C[C@@H](OCc2ccc(CO)cc2)O1`, the max response is 6.43% (inactive). As to `CCOC(=O)N1CCN(C(=O)CNC(=O)Cc2ccc(Cl)cc2)CC1`, the max response was -1.82% (inactive). Regarding `CCc1ccc(CN(C)C(=O)CCc2nnc(-c3ccc(-c4ccccc4)cc3)o2)nc1`, the max response was 16.7% (active). As for `Cc1nnc(NC(=O)Nc2ccc(Cl)c(Cl)c2)s1`, the figure is -2.3% (inactive); as for `CCOC(=O)C(C)Oc1cccc2c(=O)n(CC(=O)NCCc3ccc(OC)c(OC)c3)ccc12` (stereo unspecified), -2.75% (inactive). As for `C[C@]1(C(=O)NCCc2c[nH]c3ccccc23)C=C[C@@H](Cc2ccccc2)N1C(=O)c1ccccc1`, the figure is 11.9% (inactive); as for `CC(C)C(=O)Nc1nnc(SCC(=O)N2C(C)CCCC2C)s1` (stereo unspecified), 1.12% (inactive). With `Cc1ccc2nc(-c3ccc(NC(=O)c4cccnc4)cc3)oc2c1`, the max response is 49.6% (active). As for `O=C(/C=C/c1ccccc1[N+](=O)[O-])NCC1CCCO1` (stereo unspecified), the figure is 10.2% (inactive); as for `COc1cc(CNC2CCCC2)c(Br)cc1OCc1ccccc1`, 7.1% (inactive); as for `CC(C)(CNC(=O)Cc1ccc(Cl)cc1Cl)N1CCOCC1`, -3.1% (inactive). The same measure for `NC(=O)C1(C(N)=O)OC1c1ccc(Cl)cc1Cl` (stereo unspecified): -2.97% (inactive); for `Cc1c(Br)c([N+](=O)[O-])nn1CC(=O)N1CCN(Cc2ccccc2)CC1`: 14.4% (active); for `CC(CC(=O)O)C(=O)c1ccc(Cl)c([N+](=O)[O-])c1` (stereo unspecified): -0.656% (inactive).

In the case of `Brc1ccc(CSc2ccc(-c3ccco3)nn2)cc1`, the max response is 28.4% (active).

For the compound `COc1ccccc1OCC(O)CN1CCOCC1` (stereo unspecified), the max response is -1.33% (inactive). As for `CCCC1=Nc2cc(C(=O)NCc3ccco3)ccc2Sc2ccccc21`, the figure is 12.1% (inactive); as for `CN1C2CCC1/C(=C\c1ccccc1Cl)C(=O)/C2=C\c1ccccc1Cl`, -1.18% (inactive). The same measure for `CCOc1ccc(N(CC)S(=O)(=O)c2cccc3nsnc23)cc1`: -1.34% (inactive); for `COc1ccc(-c2nn(-c3ccccc3)cc2/C=C2/SC(=S)N(CCCC(=O)O)C2=O)c(C)c1`: -2.33% (inactive). As for `COc1ccc(CN(C)C(=O)Cc2c[nH]c3ccccc23)c(OC)c1OC`, the figure is -1.59% (inactive).

As for `CC12CCC(C(=O)N(c3cccc(Cl)c3)C1=O)C2(C)C` (stereo unspecified), the max response was -2.01% (inactive). The same measure for `O=C(c1cc(Cl)cc(Cl)c1)N1CCC(=O)N(C(COCc2ccccc2)Cc2ccccc2)CC1` (stereo unspecified): -1.19% (inactive).

`COc1cc(NC(=S)NNC(=O)CC(C)C)c(OC)cc1Cl`: the max response is -6.7% (inactive).

Turning to `COc1ccc(Oc2cn[nH]c2-c2ccc(OC)cc2O)cc1`, the max response was 2.15% (inactive). On to `CSCCC(=O)N1CCCC(CNC(=O)c2ccccc2Cl)C1` (stereo unspecified), for which the max response was -3.24% (inactive). For the compound `Cc1cccc(N(CC(=O)N2CCOCC2)S(C)(=O)=O)c1`, the max response is -1.89% (inactive). The same measure for `CC(NC(=O)C1CCCN(S(=O)(=O)c2ccc(-n3cnnn3)cc2)C1)c1ccc(F)cc1` (stereo unspecified): 1.89% (inactive); for `CCCN(CCC)c1ccc(C(O)c2nnc(-c3ccccc3)o2)cc1` (stereo unspecified): 26.9% (inactive). Consider `CC(=O)Oc1ccc(-c2nc3c(C)cccc3c(=O)o2)cc1`, for which the max response is -4.07% (inactive). As for `Clc1cccc(N=C2NN=C(c3ccc4c(c3)OCCO4)CS2)c1`, the figure is 74.7% (active); as for `CC1CC(C)CN(S(=O)(=O)c2cccc3nonc23)C1` (stereo unspecified), -1.35% (inactive). As for `COCCNC(=O)NC(=O)COC(=O)C1(c2ccc(Cl)cc2)CC1`, the figure is 7.97% (inactive). As for `Cc1ccc(SCC(CC(C)C)N2CCN(CCc3ccccc3)CCC2=O)cc1` (stereo unspecified), the figure is 40% (active); as for `O=C(c1ccc(F)cc1)n1c(=S)nc2ccccn21`, 53.4% (active). As to `CCCOc1ccc(NC(=O)C2OC3OC(C)(C)OC3C3OC(C)(C)OC23)cc1` (stereo unspecified), the max response is 10.8% (inactive).

On to `O=C(CSc1ccc(-c2ccco2)nn1)Nc1cccc(F)c1`, for which the max response is 26% (active). On to `O=C(Nc1cc(-c2nc3ncccc3o2)ccc1Cl)c1ccco1`, for which the max response was 7.89% (inactive). As for `COc1ccc2[nH]cc(/C=C(/C#N)S(=O)(=O)c3ccccc3)c2c1`, the figure is -3.42% (inactive); as for `O=C(NCC1CCCO1)C1CCN(C2CCN(C(=O)C3CCCCC3)CC2)CC1` (stereo unspecified), -2.3% (inactive); as for `CN(CC1CCCO1)S(=O)(=O)c1ccc(C(=O)Nc2ccc([N+](=O)[O-])cc2)cc1` (stereo unspecified), -2.48% (inactive). For `COc1cc2c(cc1OC)C(C)N(S(=O)(=O)c1cnc(Cl)c(Cl)c1)CC2` (stereo unspecified), the max response is 11.2% (inactive). As to `O=C(Nc1cccc(CCc2ccccn2)c1)c1ccc(Cl)cc1`, the max response was 11% (inactive). As for `CC1CN(C(=O)CCC(=O)NCc2cccnc2)c2ccccc2O1` (stereo unspecified), the figure is 0.76% (inactive); as for `Cc1occc(=O)c1OCc1ccc(F)cc1`, 5.09% (inactive). The same measure for `COc1ccc(/C=N/NC(=O)c2ccccc2)cc1OS(=O)(=O)c1ccccc1`: 17.9% (active); for `Cc1nc(Nc2ccccc2F)c2nnn(Cc3ccccc3Cl)c2n1`: -1.8% (inactive).

For `c1ccc(CN=C2Nc3ccccc3CS2)nc1`, the max response was 36.1% (active). The same measure for `CCc1ccc(CNC(=O)C2CC(=O)N(CCc3ccc(C)cc3)C2)cc1` (stereo unspecified): 0.654% (inactive); for `Cc1cccc(NC(=O)c2sc(-c3ccccc3)nc2-c2ccc([N+](=O)[O-])cc2)c1`: -2.46% (inactive). With `COc1ccccc1CNC(=O)[C@@H]1CCCN1C(=O)[C@@H]1Cc2ccccc2CN1C(=O)OC(C)(C)C`, the max response was 8.54% (inactive). In the case of `CC(C)c1ccc(N(C(=O)c2ccco2)C(C(=O)NC2CCCC2)c2cccnc2)cc1` (stereo unspecified), the max response was -5.72% (inactive). Turning to `CC(=O)c1cc(CN2CCC(C(=O)Nc3cccc(-c4cscn4)c3)CC2)cs1`, the max response is 1.1% (inactive). The same measure for `O=C(CC1N=C2c3ccccc3N=C(SCc3ccccc3Cl)N2C1=O)NCc1ccco1` (stereo unspecified): 18% (active); for `COc1ccc(N(CC(=O)Nc2cc(OC)ccc2OC)S(=O)(=O)c2c(C)noc2C)cc1`: -6.58% (inactive).
